Calls of active or inactive are those of the source.

The nature of experiment [1]: binders of probe aFSTL3 on microarray, primary screen, stem cell growth factor project, biochemical, small-molecule microarray, fluorescence 635/667 (AID 1064).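 Also: measures binding of the biotinylated anti-FSTL3 antibody to printed compounds.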 The following applies: higher = more signal.
Experiment [2] is described as follows: binders from COS7 lysate, DM2A8 probe, primary screen, torsin A project, cell lysate, small-molecule microarray, fluorescence 635/667 (AID 1065). The following applies: higher = more signal, COS7 lysate expressing mutant human TOR1A.
Experiment [3] is described as follows: binders of probe aFGF2 on microarray, primary screen, stem cell growth factor project, biochemical, small-molecule microarray, fluorescence 635/667 (AID 1067).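 Also: measures binding of biotinylated aFGF2 protein to printed compounds on slides; z-score merges feature fluorescence and signal-to-noise across triplicate slides.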 The following applies: higher = more signal.
Experiment [4] can be described thus: binders of probe aFGF10 on microarray, primary screen, stem cell growth factor project, biochemical, small-molecule microarray, fluorescence 635/667 (AID 1071).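 Also: score merges 667 nm spot intensity and signal to noise from triplicate slides.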 The following applies: higher = more signal.
In experiment [5] the target is Neurogenic locus notch homolog protein 2 (Homo sapiens) (UniProt Q04721). Nature of the experiment: Notch2 binders on small-molecule microarrays, primary screen, biochemical, small-molecule microarray, 635 nm fluorescence, stem cell growth factors (AID 1073). The following applies: Notch2 binding, higher = more signal.
For experiment [6], the target named is Pro-neuregulin-1, membrane-bound isoform (Homo sapiens) (UniProt Q02297). Nature of the experiment: NRG1 binders on small-molecule microarrays, primary screen, psychiatric disease protein project, biochemical, small-molecule microarray, fluorescence 635/667 (AID 1075).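 Also: score combines 667 nm spot fluorescence with signal to noise.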 The following applies: NRG1 binding, 635 nm fluorescence, higher = more signal.
The subject of experiment [7] is Neuregulin-1 EGF-like domain. Nature of the experiment: binders of neuregulin-1 EGF-like domain, primary screen, biochemical, small-molecule microarray, 635 nm fluorescence (AID 1081).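 Also: binding of the protein to compounds printed on small-molecule microarray slides.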 The following applies: small-molecule microarray binding, higher = more signal.
Experiment [8] in a line: FRG1 promoter luciferase signal modulators, primary screen, FRG1 inhibition for FSHD, cell-based, C2C12 myotubes, firefly/Renilla luciferase, luminescence (AID 1084). The following applies: higher = more signal, called active from +8 up or from −8 down.
Experiment [9] can be described thus: binders of probe aFST on microarray, primary screen, stem cell growth factor project, biochemical, small-molecule microarray, fluorescence 635/667 (AID 1086).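 Also: score merges 667 nm fluorescence with signal-to-noise of each printed compound spot.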 The following applies: higher = more signal.
Experiment [10] is described as follows: binders of probe aHhip on microarray, primary screen, stem cell growth factor project, biochemical, small-molecule microarray, fluorescence 635/667 (AID 1087).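 Also: score merges spot fluorescence at 667nm with spot signal to noise ratio.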 The following applies: higher = more signal.
Experiment [11] relates to PRMT1 (protein arginine N-methyltransferase 1). Nature of the experiment: PRMT1 binders on small-molecule microarrays, primary screen, biochemical, small-molecule microarray, 635 nm fluorescence (AID 1088).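 Also: binding of Prmt1 protein to compounds spotted on small-molecule microarray slides.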 The following applies: small-molecule microarray binding, higher = more signal.
A short description of experiment [12]: yeast growth modulation, basal conditions, primary screen, YJM789 clinical isolate, OD600, 24 h (AID 1089).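 Also: growth of clinical yeast isolate S. cerevisiae YJM 789 seeded 1000 cells per well; test concentration not given here.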 The following applies: S. cerevisiae YJM789 growth, higher = more signal, called active from +8 up or from −8 down.
Experiment [13] is described as follows: fission yeast growth modulation, primary screen, strain 972, OD600, 24 h, no modulator (AID 1090).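 Also: basal condition with compound alone and no growth modifier present; test concentration not given here.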 The following applies: S. pombe 972 growth, higher = more signal, called active from +8 up or from −8 down.
Experiment [14] in a line: S. cerevisiae growth modulation with rapamycin, primary screen, strain BY4716, OD600, 96 h (AID 1091). Also: test concentration not given here. The following applies: higher = more signal, called active from +8 up or from −8 down.
The target of experiment [15] is Torsin-1A-interacting protein 2 (Homo sapiens) (UniProt Q8NFQ8). As to the kind of experiment: LULL1 binders on small-molecule microarray, primary screen, cell lysate, human LULL1 lysate, 635/667 nm fluorescence (AID 1092).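 Also: score merges per-feature 667 nm fluorescence with signal-to-noise.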 The following applies: hLULL1 lysate binding, 635 nm fluorescence, higher = more signal.
Experiment [16] is described as follows: E. coli growth modulation, two-sided OD650, primary screen, E. coli filamentation project, strain DRC41, 24 h (AID 1093).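 Also: MC1000 strain lacking acrAB efflux and sulA so SOS filamentation is blocked; test concentration not given here.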 The following applies: OD650, 24 h, higher = more signal, called active from +8 up or from −8 down.
Experiment [17] in a line: small-molecule microarray binders of probe aLefty2, primary screen, biochemical, biotinylated probe, 635/667 nm fluorescence (AID 1094).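 Also: score merges spot fluorescence near 667 nm with spot signal-to-noise ratio.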 The following applies: higher = more signal.
For experiment [18], the system named is Noggin (protein binding on small-molecule microarray). As to the kind of experiment: Noggin binders on small-molecule microarray, primary screen, biochemical, 635/667 nm fluorescence (AID 1095).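 Also: score merges 667 nm feature fluorescence with signal to noise over triplicate slides.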 The following applies: 635 nm fluorescence, higher = more signal.
Experiment [19] has as its target Neurogenic locus notch homolog protein 3 (Homo sapiens) (UniProt Q9UM47). Nature of the experiment: NOTCH3 binders on small-molecule microarray, primary screen, biochemical, 635/667 nm fluorescence (AID 1096). The following applies: NOTCH3 binding, 635 nm fluorescence, higher = more signal.
A short description of experiment [20]: small-molecule microarray binders of probe aEGFR, primary screen, biochemical, biotinylated probe, 635/667 nm fluorescence (AID 1097).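 Also: probe is a biotinylated anti-EGFR antibody binding compounds printed on slides; score combines fluorescence near 667 nm and signal to noise of each spot.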 The following applies: higher = more signal.

Neurogenic locus notch homolog protein 3 (Homo sapiens), sequence (Q9UM47 whole entry, looked up): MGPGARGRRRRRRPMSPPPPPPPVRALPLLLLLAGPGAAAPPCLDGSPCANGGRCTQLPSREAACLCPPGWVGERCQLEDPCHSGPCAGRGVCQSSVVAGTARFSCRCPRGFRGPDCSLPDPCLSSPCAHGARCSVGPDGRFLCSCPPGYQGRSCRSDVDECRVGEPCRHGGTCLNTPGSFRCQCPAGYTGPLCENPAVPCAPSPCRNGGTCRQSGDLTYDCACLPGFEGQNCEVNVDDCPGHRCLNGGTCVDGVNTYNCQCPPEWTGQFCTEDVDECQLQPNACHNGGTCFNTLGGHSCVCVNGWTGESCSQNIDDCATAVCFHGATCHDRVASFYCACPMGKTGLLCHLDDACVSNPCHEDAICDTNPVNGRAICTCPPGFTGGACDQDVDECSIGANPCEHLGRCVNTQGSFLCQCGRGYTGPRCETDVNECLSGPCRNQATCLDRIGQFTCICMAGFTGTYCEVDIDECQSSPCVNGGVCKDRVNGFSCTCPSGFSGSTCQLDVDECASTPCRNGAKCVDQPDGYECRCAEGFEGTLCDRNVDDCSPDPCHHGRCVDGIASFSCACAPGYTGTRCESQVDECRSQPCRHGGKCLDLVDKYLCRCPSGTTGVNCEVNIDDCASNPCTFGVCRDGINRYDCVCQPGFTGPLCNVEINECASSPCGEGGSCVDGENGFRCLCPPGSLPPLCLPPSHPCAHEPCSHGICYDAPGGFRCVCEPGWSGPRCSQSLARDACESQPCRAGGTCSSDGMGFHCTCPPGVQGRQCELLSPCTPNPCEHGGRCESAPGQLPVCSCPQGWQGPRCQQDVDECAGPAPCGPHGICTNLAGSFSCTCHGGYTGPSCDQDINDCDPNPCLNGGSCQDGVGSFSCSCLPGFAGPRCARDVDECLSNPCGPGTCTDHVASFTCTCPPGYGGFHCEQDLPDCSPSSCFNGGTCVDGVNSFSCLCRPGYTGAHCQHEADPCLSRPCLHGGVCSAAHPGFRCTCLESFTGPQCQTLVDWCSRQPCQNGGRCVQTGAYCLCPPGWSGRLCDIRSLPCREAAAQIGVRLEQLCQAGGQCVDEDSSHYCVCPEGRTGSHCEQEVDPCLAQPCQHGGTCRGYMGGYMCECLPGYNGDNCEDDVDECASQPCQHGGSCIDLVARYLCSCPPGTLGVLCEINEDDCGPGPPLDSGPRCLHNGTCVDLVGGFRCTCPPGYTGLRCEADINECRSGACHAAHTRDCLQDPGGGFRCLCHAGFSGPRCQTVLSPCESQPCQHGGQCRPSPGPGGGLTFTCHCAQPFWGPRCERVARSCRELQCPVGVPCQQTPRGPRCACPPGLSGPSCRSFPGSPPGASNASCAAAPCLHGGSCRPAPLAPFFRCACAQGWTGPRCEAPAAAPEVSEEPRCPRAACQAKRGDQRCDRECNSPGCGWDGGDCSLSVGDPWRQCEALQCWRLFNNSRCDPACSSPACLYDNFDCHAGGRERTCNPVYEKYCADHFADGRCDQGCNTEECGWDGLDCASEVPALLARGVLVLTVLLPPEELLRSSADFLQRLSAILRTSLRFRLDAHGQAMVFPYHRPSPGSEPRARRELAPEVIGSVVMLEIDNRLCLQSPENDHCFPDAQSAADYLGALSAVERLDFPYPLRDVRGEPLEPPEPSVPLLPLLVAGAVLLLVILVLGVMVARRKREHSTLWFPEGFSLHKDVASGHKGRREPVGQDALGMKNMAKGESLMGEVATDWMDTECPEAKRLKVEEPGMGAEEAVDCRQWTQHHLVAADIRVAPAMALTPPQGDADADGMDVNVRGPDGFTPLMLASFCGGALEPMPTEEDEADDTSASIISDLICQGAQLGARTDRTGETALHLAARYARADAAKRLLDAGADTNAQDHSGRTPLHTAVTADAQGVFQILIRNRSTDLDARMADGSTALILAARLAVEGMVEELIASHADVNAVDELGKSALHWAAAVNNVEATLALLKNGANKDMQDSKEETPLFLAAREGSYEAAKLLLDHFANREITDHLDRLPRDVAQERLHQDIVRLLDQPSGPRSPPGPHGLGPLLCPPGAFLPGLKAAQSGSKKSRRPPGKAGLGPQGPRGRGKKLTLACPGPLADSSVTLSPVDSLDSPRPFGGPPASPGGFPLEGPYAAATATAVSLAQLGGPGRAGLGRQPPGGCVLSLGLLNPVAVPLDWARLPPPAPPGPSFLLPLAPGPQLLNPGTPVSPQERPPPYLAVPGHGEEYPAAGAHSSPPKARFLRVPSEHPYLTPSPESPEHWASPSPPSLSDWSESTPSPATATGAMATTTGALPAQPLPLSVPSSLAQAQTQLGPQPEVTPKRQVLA
Torsin-1A-interacting protein 2 (Homo sapiens), sequence (Q8NFQ8 whole entry, looked up): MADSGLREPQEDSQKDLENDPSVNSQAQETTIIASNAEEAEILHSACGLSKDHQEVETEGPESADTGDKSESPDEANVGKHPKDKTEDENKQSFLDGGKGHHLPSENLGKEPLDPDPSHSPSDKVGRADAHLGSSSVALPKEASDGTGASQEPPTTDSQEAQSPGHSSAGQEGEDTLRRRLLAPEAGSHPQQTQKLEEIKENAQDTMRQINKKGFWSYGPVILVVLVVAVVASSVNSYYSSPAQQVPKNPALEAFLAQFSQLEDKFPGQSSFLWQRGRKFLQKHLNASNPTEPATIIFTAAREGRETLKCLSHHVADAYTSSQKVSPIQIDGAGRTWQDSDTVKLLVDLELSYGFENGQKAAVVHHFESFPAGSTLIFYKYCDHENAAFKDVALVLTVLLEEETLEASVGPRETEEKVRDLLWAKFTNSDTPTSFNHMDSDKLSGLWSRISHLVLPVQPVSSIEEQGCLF
Pro-neuregulin-1, membrane-bound isoform (Homo sapiens), sequence (Q02297 whole entry, looked up, the tested form may be a part, canonical isoform): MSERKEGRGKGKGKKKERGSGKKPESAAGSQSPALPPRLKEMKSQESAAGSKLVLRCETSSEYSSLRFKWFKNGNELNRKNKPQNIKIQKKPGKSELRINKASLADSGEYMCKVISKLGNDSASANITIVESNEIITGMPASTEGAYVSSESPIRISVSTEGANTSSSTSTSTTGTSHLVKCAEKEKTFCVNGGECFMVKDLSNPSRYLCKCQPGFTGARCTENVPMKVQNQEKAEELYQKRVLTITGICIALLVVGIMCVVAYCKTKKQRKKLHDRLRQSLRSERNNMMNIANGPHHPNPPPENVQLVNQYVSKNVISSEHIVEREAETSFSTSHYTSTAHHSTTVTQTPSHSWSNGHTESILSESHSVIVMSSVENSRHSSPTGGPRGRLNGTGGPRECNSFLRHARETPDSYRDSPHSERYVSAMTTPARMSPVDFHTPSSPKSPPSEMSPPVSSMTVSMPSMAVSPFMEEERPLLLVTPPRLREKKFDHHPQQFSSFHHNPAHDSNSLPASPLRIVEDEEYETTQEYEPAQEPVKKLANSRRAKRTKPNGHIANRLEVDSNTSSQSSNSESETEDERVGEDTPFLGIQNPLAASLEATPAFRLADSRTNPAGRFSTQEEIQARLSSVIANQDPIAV

`CC(CCN1CCCCc2nc(C)c(C)cc21)=NO[C@H](C)c1cn([C@@H]2COC[C@H]2O)nn1`: the composite z-score in experiment [1] is -0.565; in [2] it was 2.25; in experiment [3], -0.126; in [4], 0.517; in [5], 1.11; in experiment [6], 0.172. Besides, the composite z-score is 1.18 in experiment [7]; 0.462 in experiment [9]; -0.0772 in experiment [10]; 1.19 in [11]; 0.967 in experiment [15]; 0.0636 in [17]. In addition, the composite z-score in experiment [18] turned out to be 1.51; in [19] it was 0.486; in experiment [20] it was 0.267. Moreover, the z-score in [8] is 0.227 (inactive); in experiment [12], 0.565 (inactive); in experiment [13], 1.07 (inactive); in [14], 0.601 (inactive); in [16], 0.681 (inactive).
`CCOC(=O)CCN1C(=O)[C@H]2[C@H]3[C@H](O)[C@H](O)CC(=NOCC=C(C)CCC=C(C)C)[C@@H]3CC[C@H]2C1=O`: the composite z-score in experiment [1] is 0.149; in [2] it was 1.13; in experiment [3] it was -0.133; in [4] it was 0.84; in [5], 0.845; in experiment [6] it was 0.258. Also, the composite z-score in experiment [7] was 0.658; in experiment [9], 0.42; in experiment [10], 0.0515; in experiment [11] it was 0.316; in experiment [15], 1.01; in experiment [17], -0.197. For the same compound, the results for the composite z-score in experiment [18], in [19] and in experiment [20] were 0.742, 0.808 and -0.0415, respectively. Moreover, the z-score is -0.594 (inactive) in experiment [8]; -1.28 (inactive) in experiment [12]; 0.237 (inactive) in [13]; -0.44 (inactive) in experiment [14]; 6.79 (inactive) in experiment [16].
Regarding `COc1cccc([C@H]2Oc3ccc(OC)cc3C(=NO[C@@H](C)c3cc(-c4c(C)cc(C)cc4C)no3)[C@@H]2O)c1`, the composite z-score in experiment [1] was 2.15; in experiment [2] it was -0.187; in experiment [3], -0.238; in [4], -1.44; in [5], -2.2; in [6], -0.144. Also, the composite z-score in [7] was -0.393; in [9] it was -0.391; in experiment [10], -0.45; in [11] it was -0.506; in experiment [15], -0.141; in experiment [17], 0.25. Also, the composite z-score is -2.14 in experiment [18], -2.58 in experiment [19] and -0.434 in [20]. Also, the z-score in experiment [8] was -3.59 (inactive); in [12], 0.463 (inactive); in [13], 1.49 (inactive); in experiment [14] it was 0.626 (inactive); in [16], -0.169 (inactive).
Regarding `O=C(NN=C1C[C@@H](O)[C@@H](O)[C@@H]2[C@@H]3C(=O)N(Cc4ccc5c(c4)OCO5)C(=O)[C@@H]3CC[C@@H]12)OCc1ccccc1`, the composite z-score is 0.595 in experiment [1]; -0.183 in experiment [2]; -0.0467 in experiment [3]; 0.107 in [4]; 0.133 in experiment [5]; 0.022 in [6]. Besides, the composite z-score in experiment [7] is -0.17; in experiment [9], 0.312; in experiment [10], -0.134; in experiment [11], -0.0443; in [15] it was 0.418; in experiment [17], 0.0026. Also, the composite z-score was -0.0248 in [18], -0.142 in experiment [19] and -0.0433 in experiment [20]. In addition, the z-score in experiment [8] is 1.78 (inactive); in experiment [12], 0.186 (inactive); in [13] it was -0.475 (inactive); in experiment [14] it was -0.4 (inactive); in [16], 0.885 (inactive).
On to `COC(=O)[C@H](C)NC(=O)CCC1CC(OC(=O)NCCc2ccc(F)cc2)CC2(CCCC(COC(=O)NCCc3ccccc3OC)O2)O1` (stereo not given in full), for which the composite z-score was -0.93 in experiment [1]; -0.328 in experiment [2]; -0.172 in [3]; 0.706 in experiment [4]; 1.16 in experiment [5]; 0.608 in experiment [6]. Besides, the composite z-score in experiment [7] was 0.729; in [9] it was -0.0835; in experiment [10] it was -0.361; in [11], 1.11; in [15], 1.16; in experiment [17] it was -0.0916. For the same compound, the composite z-score was determined as 0.452 in experiment [18], 1.09 in experiment [19] and 0.104 in [20]. In addition, the z-score is -0.0438 (inactive) in experiment [8]; 0.522 (inactive) in experiment [12]; 0.89 (inactive) in experiment [13]; 0.896 (inactive) in experiment [14]; -0.0328 (inactive) in experiment [16].

These data come from PubChem BioAssay.
